Source: PubChem BioAssay
Activity calls are given as the source filed them.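 How the source made its calls: active means RAM network inhibition above 8.4% in each of two replicates, 3 SD over the compound average; inconclusive means above 8.4% inhibition in only one replicate; inactive means 8.4% inhibition or less in each replicate.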

Test: RAM signaling pathway blockade in yeast – S. cerevisiae, Pdr1DBD-CYC8 efflux-inhibited sensitized strain, primary screen (AID 1298);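 further: 0% = DMSO untreated cells without growth and 100% = 10 µM 1-NA-PP1 full growth; higher means more yeast growth rescued from 5-FOA killing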
Conditions: S. cerevisiae cbk1-as DSE1-URA3 strain, 5-FOA growth OD615, 2 d; at 50 µM; stronger effect = higher value

SMILES	RAM network inhibition
CCCCOC(=O)Cc1c(O)c2ccccc2[nH]c1=O	-0.98% (inactive)
CCOc1ccc(S(=O)(=O)Nc2ccccc2C(=O)NCC2CCCO2)cc1 (centres undefined)	5.77% (inactive)
O=C1C(Cl)=C(NCC2CCCO2)C(=O)N1C1CCCCC1 (centres undefined)	5.88% (inactive)
CC1=C(C(=O)N2CCOCC2)C(c2cccs2)NC(=O)N1 (centres undefined)	3.01% (inactive)
CCC1CCCCN1C(=O)CSc1nnc(-c2ccc(Cl)cc2)o1 (centres undefined)	5.69% (inactive)
COC(=O)CN1C(=O)C(O)(CC(=O)c2cccc(Br)c2)c2ccccc21 (centres undefined)	2.42% (inactive)
O=P(O)(CCc1ccccn1)CN1CCOCC1	1.09% (inactive)
O=C(NCc1cccnc1)NC1(C(F)(F)F)Oc2ccc(Cl)cc2O1 (centres undefined)	0.63% (inactive)
CN(C)C(C(=O)NC1CCCCC1)c1ccc(Cl)cc1 (centres undefined)	-0.68% (inactive)
COc1ccc(C)cc1NC(=O)C1CCCN(S(=O)(=O)c2c(C)noc2/C=C/N(C)C)C1 (centres undefined)	4.58% (inactive)
COc1ccc(S(=O)(=O)Nc2ccc3c(c2)OCO3)cc1C(=O)O	3.99% (inactive)
O=C(Nc1nnc(C2CC2)s1)c1cc(-c2ccccc2)nn1-c1ccccc1	3.62% (inactive)
O=C(Oc1cccnc1)c1cccc(Cl)c1	-2.15% (inactive)
COc1ccc(N2CCN(C(=O)c3ccc4nc(N5CCCCC5)sc4c3)CC2)cc1	6.15% (inactive)
O=C(Cn1cc2c(n1)CCCC2)Nc1ccccc1Br	1.15% (inactive)
CCCN(CC1CC1)S(=O)(=O)c1ccc(S(N)(=O)=O)cc1	1.48% (inactive)
Fc1ccccc1N1CCN(C2CCN(Cc3c[nH]c4ccccc34)CC2)CC1	0.22% (inactive)
COc1ccccc1NC(=O)C1=C(C)Nc2nc(-c3cccs3)nn2C1c1cccnc1 (centres undefined)	4.86% (inactive)
COc1ccccc1NC1C=CS(=O)(=O)C1 (centres undefined)	4.65% (inactive)
COc1ccc(C2(C(=O)NCCCN(C)C)CCOCC2)cc1	1.69% (inactive)
COc1ccccc1C1NC(=O)NC(C)=C1C(=O)Nc1cccc(C)c1C (centres undefined)	-1.38% (inactive)
CCCCSCc1[nH]c(=O)[nH]c1C(=O)CCCCC(=O)OCC	2.54% (inactive)
Cn1cc(S(=O)(=O)N2CCN(Cc3ccccc3)CC2)c(=O)n(C)c1=O	-0.22% (inactive)
CCOc1ccc(S(=O)(=O)n2ccnc2)c2ccccc12	2.78% (inactive)
